A short description of assay [1]: reducers of endogenous Her2 protein level, primary screen, SKBR3 breast tumor cells, AlphaScreen, ATP viability (AID 461).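 As to Her2 level: lower value means less Her2 protein in the cells.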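 As to viability: percent of carrier control wells set as 100% viability.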 To be noted: 18-24 h, measured here: SKBR3 viability, ATP luminescence, at 10 µM. Background: Bead proximity is the source of the signal in Alpha formats.
Assay [2] concerns the target Receptor tyrosine-protein kinase erbB-2 (Homo sapiens) (UniProt P04626). The assay is described as above. The conditions noted are these: 18-24 h, at 10 µM, stronger effect = lower value.
Assay [3] can be described thus: SK-BR-3 cell growth inhibitors, pilot screen, 24 h, human (AID 572;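 active = viability at or below 10% of carrier control in both of two separate runs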;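 also: compound exposure lasted between 18 and 24 h rather than exactly 24 h; 100% = carrier-treated control wells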). To be noted: SK-BR-3 viability, CellTiter-Glo luminescence, at 10 µM, stronger effect = lower value.
The nature of assay [4]: HUVEC growth inhibition – cell-based, human, primary screen (AID 575;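 active = viability at or below 30% in both replicate assays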;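 also: 100% = median of untreated cell wells with 0.1% DMSO on each plate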). The conditions noted are these: HUVEC proliferation, CellTiter-Glo luminescence, 72 h; at 10 µM; stronger effect = lower value. (ATP-based viability assays read luminescence as a measure of living cells.)
A short description of assay [5]: growth inhibitors of H69AR lung tumor, primary screen, human, duplicate replicates (AID 580;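 active = viability at or under a set limit in both replicates, limit being median viability minus 3 SD, cut at about 48% in these data, passing the limit was not always enough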;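 also: 100% = mean luminescence of untreated wells and 0% = no signal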). The conditions noted are these: H69AR lung tumor cells viability, ATP luminescence, 72 h; at 10 µM; stronger effect = lower value.
The nature of assay [6]: reversal of MRP1-mediated doxorubicin resistance, pilot screen, H69AR cells, doxorubicin co-treatment (AID 601;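 active = viability loss from added drug above about 55%, and viability with drug at most 40%, in both replicates, limit read from the data, passing the limit was not always enough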). The conditions noted are these: CellTiter-Glo, 72 h, at 10 µM; for differential viability (reversal): stronger effect = higher value.
The nature of assay [7]: 384-well plate pilot, post-Golgi transport modulator project, inhibition of yeast transport mutant growth (AID 636; in the data active = inhibition above about 31%). To be noted: absorbance 615 nm, about 18 h, stronger effect = higher value.
Assay [8] is described as follows: growth suppression of yeast trafficking mutant, preliminary HTS, modulators of trafficking downstream of Golgi apparatus project, 1536-format plate, OD 615 nm (AID 637; in the data active = inhibition above about 30%). To be noted: yeast transport mutant growth, absorbance 615 nm, 18 h; stronger effect = higher value.
The nature of assay [9]: OD615 S. cerevisiae growth inhibition, permissive medium, pilot counter-assay, permissive growth control for S. cerevisiae lifespan shortening project (AID 705;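 active = growth inhibition above 25% in both replicates, a cutoff set 3 SD above the mean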). The conditions noted are these: OD615, 24 h, at 10 µM, stronger effect = higher value.
Assay [10] in a line: Restrictive medium S. cerevisiae growth inhibition, OD615, pilot screen of yeast lifespan reduction project, restrictive growth control (AID 706;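 active = growth inhibition above a set limit, 3 SD over mean compound inhibition, in both replicates, cut at about 43% in these data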;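 also: modified DeaD lifespan yeast strain shifted to restrictive glucose medium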). To be noted: OD615, 48 h, at 10 µM, stronger effect = higher value.
Assay [11] in a line: viability gain of MRP-1-high H69AR cells under doxorubicin, pilot screen, MRP-1 activator project, CellTiter-Glo, duplicate (AID 807;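 active = viability increase at or above a cutoff of the median across tested compounds plus 3 SD, cut at about 8.5% in these data, passing the limit was not always enough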;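 also: compound pretreatment 18-22 h then 72 h combined with doxorubicin; 0% = doxorubicin alone and 100% = vehicle without doxorubicin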). To be noted: H69AR viability with doxorubicin, CellTiter-Glo luminescence; at 10 µM; stronger effect = higher value.
Assay [12] in a line: growth suppression of beta-catenin knockout HCT116, pilot screen, human colon tumor cells (AID 823;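 active = cell viability at or below a set limit in both duplicate runs, the limit being the all-compound median minus 4 SD, cut at about 23% in these data, passing the limit was not always enough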;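 also: 0% = wells killed by 20 µM Hyamine and 100% = untreated DMSO cell wells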). To be noted: CellTiter-Glo, 60 h, at 10 µM, stronger effect = lower value.
Assay [13] can be described thus: growth suppression of PTEN-deleted HCT116, pilot screen, cell-based, HCT116 clonal line, CellTiter-Glo (AID 824;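 active = viability at or below 27.92% in each of two runs, the all-compound median minus 4 SD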;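 also: 0% = 20 µM Hyamine control and 100% = vehicle cell control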). The conditions noted are these: 60 h, at 10 µM, stronger effect = lower value.
A short description of assay [14]: inhibitors of the yeast RAM network, pilot screen, dse1pr::URA3 reporter, 5-FOA selection (AID 869;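 active = inhibition over a set limit, the all-compound mean plus 3 SD, in both replicate runs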;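 also: 0% = DMSO wells with no growth and 100% = 10 µM 1-NA-PP1 with full growth; RAM network block rescues cells from 5-FOA so hits raise OD615 growth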). The conditions noted are these: S. cerevisiae dse1pr::URA3 5-FOA growth, OD615, 2 d; at 10 µM; stronger effect = higher value; strain carries analog-sensitive mutant Cbk1 kinase.
Assay [15] in a line: RAM signaling pathway blockade in yeast – S. cerevisiae, Pdr1DBD-CYC8 efflux-inhibited sensitized strain, primary screen (AID 1298;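 active = RAM network inhibition above 8.4% in each of two replicates, 3 SD over the compound average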;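 also: 0% = DMSO untreated cells without growth and 100% = 10 µM 1-NA-PP1 full growth; higher means more yeast growth rescued from 5-FOA killing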). To be noted: S. cerevisiae cbk1-as DSE1-URA3 strain, 5-FOA growth OD615, 2 d; at 50 µM; stronger effect = higher value.
Where [16] appears, read: H69AR cells + 2 uM doxorubicin, measured here: viability with 2 uM doxorubicin, stronger effect = lower value.
The mark [17] stands for this setting: H69AR cells, compound alone cytotoxicity.

Records with an inconclusive call do not appear. Calls of active or inactive are those of the source.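 The calls were made as follows, unless noted: active = Her2 level under about 52% in both replicate screens, with viability over 70% of control (limit read from the data); inconclusive = Her2 under the limit in one screen only, or viability under 70%; inactive = Her2 level above the set limit.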

Chain of Receptor tyrosine-protein kinase erbB-2 (Homo sapiens) (P04626 whole entry, looked up): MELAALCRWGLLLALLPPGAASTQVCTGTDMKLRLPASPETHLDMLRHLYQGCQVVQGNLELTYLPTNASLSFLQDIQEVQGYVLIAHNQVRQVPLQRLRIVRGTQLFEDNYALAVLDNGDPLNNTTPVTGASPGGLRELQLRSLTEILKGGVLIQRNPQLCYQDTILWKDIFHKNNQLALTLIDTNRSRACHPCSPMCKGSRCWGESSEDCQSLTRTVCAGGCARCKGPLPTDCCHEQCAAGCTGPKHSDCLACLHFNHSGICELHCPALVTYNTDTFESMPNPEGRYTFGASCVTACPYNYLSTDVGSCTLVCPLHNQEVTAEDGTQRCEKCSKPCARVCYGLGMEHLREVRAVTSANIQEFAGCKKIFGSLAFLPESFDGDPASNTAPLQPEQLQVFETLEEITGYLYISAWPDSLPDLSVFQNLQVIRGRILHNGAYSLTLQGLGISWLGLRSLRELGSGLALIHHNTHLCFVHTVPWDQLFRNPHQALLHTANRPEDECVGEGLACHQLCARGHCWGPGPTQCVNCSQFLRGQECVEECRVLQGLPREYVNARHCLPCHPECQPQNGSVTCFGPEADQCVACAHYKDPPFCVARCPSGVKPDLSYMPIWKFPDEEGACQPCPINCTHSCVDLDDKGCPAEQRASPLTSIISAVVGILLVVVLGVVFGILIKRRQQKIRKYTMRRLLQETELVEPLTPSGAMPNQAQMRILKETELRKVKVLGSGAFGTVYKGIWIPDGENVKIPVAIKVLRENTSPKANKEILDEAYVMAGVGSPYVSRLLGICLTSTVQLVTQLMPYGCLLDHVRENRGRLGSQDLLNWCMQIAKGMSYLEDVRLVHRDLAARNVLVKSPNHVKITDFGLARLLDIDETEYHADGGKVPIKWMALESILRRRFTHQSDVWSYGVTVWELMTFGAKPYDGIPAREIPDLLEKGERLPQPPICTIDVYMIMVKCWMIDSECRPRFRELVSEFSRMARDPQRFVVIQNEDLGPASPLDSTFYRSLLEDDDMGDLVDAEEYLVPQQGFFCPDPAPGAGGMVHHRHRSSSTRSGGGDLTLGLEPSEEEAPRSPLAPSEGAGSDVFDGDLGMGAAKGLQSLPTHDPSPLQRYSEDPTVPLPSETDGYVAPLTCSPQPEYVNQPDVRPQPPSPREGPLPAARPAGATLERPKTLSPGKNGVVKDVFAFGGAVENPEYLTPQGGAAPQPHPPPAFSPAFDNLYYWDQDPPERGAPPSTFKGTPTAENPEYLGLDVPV

Broadly, the viability is a read-out of living cells in per cent, often relative to untreated cells. As usually defined, the inhibition is the change of the read-out against control, counted positive when it falls. For the compound `COc1cccc(C(=O)Nc2cc(C)c3c(=O)oc4ccccc4c3n2)c1`, the viability in [1] is 80.5%; in [3] it was 80.5% (inactive); in assay [4] it was 57.6% (inactive); in [5] it was 81.9% (inactive); in [6] (setting [16]), 101%; in [6] (setting [17]), 81.9%. For the same compound, the viability in [12] was 85.2% (inactive); in [13], 81.7% (inactive). For the same compound, in [2], the Her2 level is 62.5% (inactive). Also, the differential viability (reversal) in assay [6] (H69AR cells + 2 uM doxorubicin) was -19.4% (inactive). Moreover, the inhibition is -6.53% (inactive) in assay [7], -4.67% (inactive) in assay [8] and 2.74% (inactive) in assay [14]. For the same compound, the growth inhibition is -1.54% (inactive) in [9] and -1.12% (inactive) in [10]. The viability increase in assay [11] is 3.07% (inactive). Besides, in [15], the RAM network inhibition is 4.69% (inactive).

Turning to `Cc1cc(C)nc(/N=C2\NC(=O)CC(C(=O)O)N2c2ccc(Cl)cc2)n1` (configuration not stated), the viability in assay [1] is 106%; in assay [3], 106% (inactive); in [4] it was 88.7% (inactive); in assay [5], 96% (inactive); in assay [6] (setting [16]), 92.9%; in [6] (setting [17]), 96%. The viability in [12] is 99.5% (inactive); in assay [13] it was 102% (inactive). In [2], the Her2 level was 100% (inactive). Further, the differential viability (reversal) in assay [6] (H69AR cells + 2 uM doxorubicin) is 3.08% (inactive). In addition, the inhibition in [7] is -6.53% (inactive); in [8], 5.17% (inactive); in [14], 1.93% (inactive). Also, the growth inhibition in [9] is 0.655% (inactive); in assay [10] it was 5.68% (inactive). Besides, the viability increase in assay [11] was 1.08% (inactive). In addition, the RAM network inhibition in assay [15] was 3.63% (inactive).

As for `O=c1c2ccccc2nc(SCc2nc(-c3ccccc3)no2)n1-c1ccc(F)cc1`, the viability in [1] was 90.5%; in assay [3], 90.5% (inactive); in assay [4] it was 79.7% (inactive); in assay [5] it was 89.7% (inactive); in assay [6] (setting [16]), 95.5%; in [6] (setting [17]), 89.7%. Further, the figures for the viability in assay [12] and in [13] were 72.2% (inactive) and 68.6% (inactive), respectively. Also, the Her2 level in [2] was 98% (inactive). Further, the differential viability (reversal) in [6] (H69AR cells + 2 uM doxorubicin) is -5.78% (inactive). Moreover, the inhibition is -5.73% (inactive) in assay [7], 2.17% (inactive) in assay [8] and 1.77% (inactive) in [14]. Also, the growth inhibition in [9] was 2.33% (inactive); in assay [10], -3.72% (inactive). Further, the viability increase in assay [11] was -1.52% (inactive). In addition, the RAM network inhibition in assay [15] was 8.86% (inactive).

For `COc1cc(C(=O)N2c3ccccc3CC2C)cc(OC)c1OC` (configuration not stated), the viability in [1] is 102%; in assay [3] it was 102% (inactive); in assay [4] it was 88.8% (inactive); in assay [5] it was 81.8% (inactive); in [6] (setting [16]), 91.3%; in [6] (setting [17]), 81.8%. Moreover, the viability was 87.4% (inactive) in [12] and 83.8% (inactive) in assay [13]. In [2], the Her2 level is 81.5% (inactive). Moreover, the differential viability (reversal) in assay [6] (H69AR cells + 2 uM doxorubicin) is -9.55% (inactive). In addition, the inhibition in assay [7] is -4.59% (inactive); in [8] it was -3.33% (inactive); in assay [14] it was 0.67% (inactive). Further, the growth inhibition in assay [9] was -3.11% (inactive); in [10], -16.6% (inactive). Also, the viability increase in [11] was -4.64% (inactive). Moreover, the RAM network inhibition in assay [15] was 6.34% (inactive).

Regarding `COc1c(C(=O)Nc2c(C)n(C)n(-c3ccccc3)c2=O)ccc2ccccc12`, the viability in assay [1] is 97%; in [3] it was 97% (inactive); in assay [4] it was 99.3% (inactive); in [5], 113% (inactive); in assay [6] (setting [16]), 87%; in [6] (setting [17]), 113%. The results for the viability in [12] and in assay [13] were 98.8% (inactive) and 98.3% (inactive), respectively. In assay [2], the Her2 level was 104% (inactive). Further, the differential viability (reversal) in assay [6] (H69AR cells + 2 uM doxorubicin) is 25.5% (inactive). For the same compound, the inhibition in assay [7] is -1.07% (inactive); in assay [8], -6.45% (inactive); in assay [14], 0.775% (inactive). In addition, the growth inhibition in assay [9] is -2.42% (inactive); in [10], -6.28% (inactive). For the same compound, in assay [11], the viability increase is -0.81% (inactive). Also, the RAM network inhibition in assay [15] is 4.37% (inactive).

On to `Oc1ccc(Cl)cc1-c1cc(-c2ccccc2)n[nH]1`, for which the viability is 55.5% in assay [1]; 55.5% (inactive) in [3]; 7.56% (active) in [4]; 6.37% (active) in assay [5]; 13.9% in assay [6] (setting [16]); 6.37% in [6] (setting [17]). Moreover, the values for the viability in assay [12] and in assay [13] were 16% (active) and 23.1% (active), respectively. The Her2 level in assay [2] is 61% (inactive). The differential viability (reversal) in [6] (H69AR cells + 2 uM doxorubicin) is -7.55% (inactive). For the same compound, the inhibition is -0.53% (inactive) in assay [7], 100% (active) in [8] and 1.59% (inactive) in assay [14]. Moreover, the growth inhibition in assay [9] is -1.5% (inactive); in assay [10], -6.9% (inactive). The viability increase in assay [11] was -7.82% (inactive). Besides, the RAM network inhibition in [15] is 8.32% (inactive).

These data come from PubChem BioAssay.
